# Source: PubChem (National Center for Advancing Translational Sciences (NCATS))
# Pf growth 48h = inhibits P. falciparum growth in the first generation, 48 h; P. falciparum luciferase growth in erythrocytes, 48 h; AID 504832; Potency, µM (doses to about 28.7 µM), actives largely listed as inhibitors; 310,000 compounds, 5.9% hits
#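 Compounds are pin-transferred into medium, infected erythrocytes (2% hematocrit, 0.1% parasitemia final) are added, and plates sit one parasite generation at 37 C in 5% CO2. Detection reagent is then added and luminescence measured.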
# AMA1-RON2 inh = inhibitors of Plasmodium falciparum AMA1-RON2 interaction; AlphaScreen AMA1-biotinylated RON2 peptide binding; Potency, µM (titrated, usually from 58.2 µM), usual class: inhibitors; 360,000 compounds, 0.2% hits; AID 720542; also: nearly all actives have a fitted effect of over 45% in size
#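 AMA1 (3D7) with his tag at 25 nM final met compounds first, then biotinylated RON2 peptide at 25 nM; detection used donor plus acceptor beads, 10 µg/mL apiece, read by AlphaScreen after 30 min at room temperature.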
# HCV inhibitor = HCV inhibition. 340,000 compounds, 3.4% hits. AID 651820. Potency, µM (doses to about 41.8 µM), hits mostly inhibitors. Huh7.5.1 HCVcc-Cre infection, luciferase reporter, 44 h
#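 Infectious HCV cell culture screen: compound-treated cells (1,000/well, pre-plated 4 h) are infected with HCVcc-Cre at roughly 0.5 moi and grown 44 h. Infection is quantified by luciferase signal after 15 min substrate incubation at room temperature.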
# SARS PLpro yeast = inhibitors of SARS-CoV papain-like protease in yeast; AID 485353; Potency, µM (titrated, usually from 32.9 µM), hits mostly activators; 330,000 compounds, 0.19% hits; S. cerevisiae expressing SARS-CoV PLpro, growth rescue; calls by dose curve; also: nearly all actives have a fitted effect of over 55% in size
# NS1 function inh = influenza NS1 inhibition; Potency, µM (top dose mostly 46.1 µM); 270,000 compounds, 0.4% hits; AID 2326; calls by dose curve; also: actives are rising curves; nearly all actives have a fitted effect of over 50% in size
#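 S. cerevisiae expressing influenza A NS1, grown in glucose, washed, then diluted 1:100 into pH 6.0 -URA galactose medium with 23 nl compound. Growth recovery read as OD600; NS1-free strain serves as control.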
# Pf growth 96h = inhibits malaria parasite growth, 96 h. P. falciparum luciferase reporter growth, 96 h. Potency, µM (doses to about 28.7 µM), usual class: inhibitors. 320,000 compounds, 6.9% hits. AID 504834
#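 P. falciparum expressing integrated firefly luciferase grown in erythrocytes (2% hematocrit, 0.05% parasitemia final) with compounds for 96 hours at 37 C, 5% CO2. Growth inhibition read as loss of luminescence after adding luciferase detection reagent.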
# A number is an active result; - = inactive; ? = inconclusive; . = not tested or not shown; [ ] = remark or other dose. The list is not random: actives were taken first. Their share in the collection is about 12%. Unless noted, calls follow the shape of the dose curve; as a rule, active = well fitted curve in the direction sought with a large enough effect; inconclusive = small, poorly fitted or top-dose-only effect, or another doubt; inactive = no such curve, though single readings can be large; an effect the other way counts as inactive or inconclusive.
SMILES,Pf growth 48h,AMA1-RON2 inh,HCV inhibitor,SARS PLpro yeast,NS1 function inh,Pf growth 96h
COc1cc(/C=C2\SC(=Nc3ccccc3)N(CCc3c[nH]c4ccccc34)C2=O)ccc1OC(C)C(=O)O (stereo unspecified),10µM,-,?,-,?,5.2µM
O=C(COC(=O)c1ccc2c(c1)OCCO2)NC1CCCCC1,-,-[11.6 µM],-,-,.,-
COc1ccccc1NC(=O)c1ccc(CSc2ccccc2)o1,-,-,.,-,-,-
CC(C)(C)OC(=O)C(C1NC(C(=O)O)C(C)(C)S1)N1C(=O)c2ccccc2C1=O (stereo unspecified),.,-,-,.,.,.
CC1C(=O)N(Cc2ccc(F)cc2)c2ccccc2N1C(=O)c1c(F)cccc1F (stereo unspecified),?,-,?,-,-,12µM
COc1ncccc1-c1ccc2nncn2c1,.,-,.,.,.,.
CN(C)CCNC(=O)/C(=C/c1ccc(-c2ccc(Cl)cc2Cl)o1)NC(=O)c1ccccc1,12µM,-,10µM,-,-,-
CC/C(=N\NC(=O)c1c[nH]c2ccccc12)c1cccs1,?,-,-,-,?,13.1µM
CCc1c(C)nc2ncnn2c1N1CCC(C(=O)Nc2ccccc2)CC1,?,-,?,-,-,-
c1ccc(CCN(Cc2ccccc2)C2CCN(C3CCCC3)CC2)cc1,?,-,-,-,.,?
CC1(C)Oc2ccc3ccc(=O)oc3c2/C(=C/O)C1=O,-,-,-,-,-,-
CCOC(=O)/C=C1\SC(C)C(=O)N1CC(=O)N(CCC#N)c1ccccc1 (stereo unspecified),-,-,-,-,.,?
CC(C)[C@H](NC(=O)[C@@H]1Cc2c([nH]c3ccccc23)C2c3ccccc3C(=O)N21)C(=O)N1CCC[C@@H]1C(=O)O (stereo partly specified),-,-,-,-,-,15µM
CCOc1ccc(NC(=S)N(CCc2c(C)[nH]c3ccccc23)Cc2cccnc2)cc1,?,-,?,-,-,?
Cc1ccc(-c2c(C#N)c(N)nc3c2CCCC3)o1,10µM,-,?,-,.,?
CC(=O)c1cccc(-c2ccnc3c2CC(C(=O)Nc2cccc(C(F)(F)F)c2)O3)c1 (stereo unspecified),.,-,.,.,.,.
CC(=O)NC(c1ccco1)c1cc(F)c2cccnc2c1O (stereo unspecified),4.15µM,.,.,-,.,?
CCCC[C@]12Cc3ccccc3C(O1)c1c(c3ccccc3oc1=O)O2,-[5.75 µM],.,.,-[6.58 µM],-,?
O=C(COc1ccccc1)NC(=S)Nc1cccc([N+](=O)[O-])c1,-,-,-,-,-,1.7µM
CCSc1nnc(NC(=O)C2Cc3ccccc3CN2S(=O)(=O)CC)s1 (stereo unspecified),-,-,-,-,-,13µM
CCn1c(C(=O)O)c(S(=O)(=O)c2ccc(Cl)cc2)c2ccccc21,-,-,-,-,-,?
C=CCNC(=O)Cn1nnc(-c2ccc(-c3ccc(OC)cc3)cc2)n1,-,-,-,-,?,-
Cc1cc2nc3ccc(=[N+](C)C)cc-3sc2cc1N,0.037µM,-,3.2µM,-,-,0.033µM
CN(C)c1ccc(/C=C/c2ccc3c4ccccc4ccc3[n+]2-c2ccccc2)cc1,8.3µM,11µM,1µM,-,.,?
Cc1cc(C)cc(NS(=O)(=O)c2c(C(=O)N3CCOCC3)c(C)n(C)c2C)c1,?,-,-,-,-,?
SMILES,Pf growth 48h,AMA1-RON2 inh,HCV inhibitor,SARS PLpro yeast,NS1 function inh,Pf growth 96h
Nc1nc(Sc2c([N+](=O)[O-])cc(C(F)(F)F)cc2[N+](=O)[O-])n[nH]1,?,-,-,-,-,?
Cc1ccc2[nH]cc(CCNC(=O)c3ccco3)c2c1,-,-,-,-,-,-
CCSc1nc(N)c2c3c(sc2n1)CN(C)CC3,?,.,-,-,-,?
CCCCOCCCNC(=O)C[C@@H]1C[C@@]2(C(=O)OCC)CCCC=C2N(CCc2ccc(OC)c(OC)c2)C1=O,.,-,.,.,.,.
COc1cc(NC(=O)COc2ccccc2[N+](=O)[O-])ccc1NC(=O)c1ccco1,-,-,-,-,-,-
O=C(COC(=O)CNS(=O)(=O)c1cc(C(F)(F)F)ccc1Cl)NC1CC1,.,-,-,-,.,.
CN1CCN(S(=O)(=O)c2ccc3[nH]c(=O)oc3c2)CC1,-,-,-,-,-,-
NNC(=O)[C@H](Cc1ccccc1)NC(=O)Nc1ccc2c(c1)OCCO2,9.3µM,-,-,-,-,?
COc1cccc(/C=N/Nc2nc(Nc3ccccc3)nc(-n3nc(C)cc3C)n2)c1O,.,-,8.91µM,-,-,?
O=C(NNC(=O)c1sccc1-n1cccc1)Nc1ccc(F)cc1,?,-,-,-,.,-
CCC1=[N+](CC(=O)c2ccc(Br)cc2)CCn2c(C)ccc21,5.9µM,-,-,-,-,?
COc1ccccc1OCc1nnc(SCC(=O)NCc2ccco2)n1-c1ccccc1,-,-,-,-,-,-
CN(C)C(CN=C1NS(=O)(=O)c2ccccc21)c1ccco1 (stereo unspecified),-,-,-,-,-,-
O=C1CSC(=Nc2ccc(O)cc2)N1c1ccc(O)cc1,?,-,-,-,-,10µM
CCC[C@H](CN[C@@H](CNC)[C@H](C)O)NCCc1ccc(OC)cc1,-,-,-,-,-,?
c1ccc(C(Cc2nc(-c3ccncc3)no2)c2ccccc2)cc1,7.38µM,-,7.94µM,-,-,-
O=C(C[C@H]1C[C@H](C(=O)N2CCCCC2)[C@@]2(CCc3ccccc3)c3[nH]c4ccc(Cl)cc4c3CCN2C1=O)NCCCn1ccnc1,.,-,25µM,-,.,.
Cc1ccc(NC(=O)CN2CCC(C(=O)c3ccc4c(c3)OCCO4)CC2)cc1,.,-,?,-,-,-
C[C@]12c3[nH]c4ccc(Cl)cc4c3CCN1C(=O)[C@@H](CC(=O)NCc1cccc(C(F)(F)F)c1)C[C@@H]2C(=O)N1CCCCC1,.,-,25µM,-,.,.
O=C(COc1ccc2oc(-c3ccccc3)cc(=O)c2c1)Nc1ccccc1,-,-,-,-,-,3.7µM
CCOc1ccc(NC(=O)C2(c3ccc(OC)c(OC)c3)CCCC2)cc1,?,-,-,-,-,1.7µM
CCc1ccc(-c2cc(C)no2)cc1S(=O)(=O)N1CCOc2ccc(C)cc21,2.9µM,-,?,-,-,?
Cc1cc2[nH]c3c4ccccc4nc(C)c3c2cc1C,.,-,13µM,.,.,.
CCOCCn1c(CN(Cc2ccccc2)Cc2ccccc2)nc2c1c(=O)[nH]c(=O)n2C,?,-,-,-,-,-
CC(NCC(=O)NC(=O)NC1CCCC1)c1ccc(Cl)cc1Cl (stereo unspecified),?,-,-[8.37 µM],-,.,?
